# Measurements taken from PubChem BioAssay (NCI).
# This is part of a sample that, as a whole, favours compounds with a hit. Of some 83,000 tested, about 20% had one in any assay.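 Results are percent growth after 48 hours of single-concentration exposure. 100 means growth as in untreated cells, lower positive values show inhibition; negative values down to -100 show cell death.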 Values without a mark were called inactive. The source made the active and inactive calls. The calls were made as follows: active = growth percent below 10; inactive = the rest.
# Columns and labels:
# Assay in all cases: NCI-60 one-dose screen, 48 h (100 = growth as untreated, 0 = no growth, -100 = all killed)
# Details in all cases: 10 µM unless noted
# NCI-H23 lung = system: NCI-H23 lung
# NCI-H226 lung = system: NCI-H226 lung
# NCI-H322M lung = system: NCI-H322M lung
# HOP-62 NSCLC = system: HOP-62 NSCLC
# NCI-H460 lung = system: NCI-H460 lung
# HOP-92 NSCLC = system: HOP-92 NSCLC
# NCI-H522 lung = system: NCI-H522 lung
# A549/ATCC NSCLC = system: A549/ATCC NSCLC
# 786-0 renal = system: 786-0 renal
# COLO 205 colon = system: COLO 205 colon
# DU-145 prostate = system: DU-145 prostate
# K-562 leukemia = system: K-562 leukemia
# MALME-3M melanoma = system: MALME-3M melanoma
# MDA-MB-231 breast = system: MDA-MB-231 breast
# RXF 393 renal = system: RXF 393 renal
# SF-268 CNS = system: SF-268 CNS
# SF-295 CNS = system: SF-295 CNS
# SF-539 CNS = system: SF-539 CNS
# UACC-257 melanoma = system: UACC-257 melanoma
# M14 melanoma = system: M14 melanoma
Compound,growth (NCI-H23 lung),growth (NCI-H226 lung),growth (NCI-H322M lung),growth (HOP-62 NSCLC),growth (NCI-H460 lung),growth (HOP-92 NSCLC),growth (NCI-H522 lung),growth (A549/ATCC NSCLC),growth (786-0 renal),growth (COLO 205 colon),growth (DU-145 prostate),growth (K-562 leukemia),growth (MALME-3M melanoma),growth (MDA-MB-231 breast),growth (RXF 393 renal),growth (SF-268 CNS),growth (SF-295 CNS),growth (SF-539 CNS),growth (UACC-257 melanoma),growth (M14 melanoma)
Oc1cccc2ccc(N/N=C/c3cc(CN4CCOCC4)c(O)c4ncccc34)nc12,-2.08% (active),26.5%,27.7%,7.13% (active),-7.47% (active),43.5%,-13.7% (active),5.15% (active),19.4%,12.2%,22.4%,13.4%,16.3%,20%,10.4%,18.7%,17.5%,9.66% (active),17.8%,4.83% (active)
CC1C(/C=N/Nc2ccccc2)C(C#N)(C#N)C1(C#N)C#N (stereo not given),78.6%,88%,75.1%,57.1%,87.9%,90.5%,53.9%,85.1%,92.9%,105%,89.7%,–,99.2%,70.1%,105%,75.4%,70.9%,102%,98.6%,33.2%
N#Cc1c(N)n(CCNC(=O)c2ccccc2)c2nc3ccccc3nc12,103%,97.2%,121%,111%,117%,-17.4% (active),84.2%,105%,92%,115%,134%,87.8%,120%,112%,–,106%,121%,121%,97.9%,112%
OC(c1cc2cc(Cl)c(Cl)cc2c2cc(C(F)(F)F)ccc12)C1CCCCN1 (stereo not given),-52.9% (active),-72.3% (active),-8.7% (active),-80.7% (active),-71.8% (active),-70.9% (active),-78.4% (active),-84% (active),-78.1% (active),-88.2% (active),-86.2% (active),-63.5% (active),-17.6% (active),-71.3% (active),-96.2% (active),-88.6% (active),–,-57.9% (active),-73% (active),-80.9% (active)
CC(O)CN(CC(C)O)c1ccc2c(c1)Cc1cc([N+](=O)[O-])ccc1-2 (stereo not given),93.5%,101%,65.8%,102%,104%,88.7%,80%,119%,107%,104%,101%,–,83.7%,99.6%,105%,85.2%,90.3%,92.4%,125%,106%
Cc1c(/C=C/[N+](=O)[O-])ccc2c1[nH]c1ccccc12,93.3%,54.3%,134%,106%,95.4%,90.6%,94.8%,87.8%,73.2%,82.2%,99.3%,91.6%,135%,106%,62.6%,108%,103%,94.2%,90%,37.7%
Cc1cc(N2CCN(c3ccnc4cc(Cl)ccc34)CC2)nc(N2CCOCC2)n1,84.4%,88.6%,95.3%,91.9%,96.7%,66.2%,85.3%,89.4%,97.8%,73%,88.1%,55.9%,–,64.1%,80.6%,87.4%,81.1%,96.6%,88.6%,87.2%
Cc1ncc(C(=O)Nc2ccc(CN3CCN(C)CC3)c(C(F)(F)F)c2)cc1C#Cc1cnc2cccnn12,-38.4% (active),-56.8% (active),-1.83% (active),4.59% (active),-53.1% (active),-4.77% (active),-18.9% (active),-2.38% (active),1.06% (active),-41.5% (active),5.5% (active),0.556% (active),-72% (active),-1.12% (active),-58.1% (active),-29.8% (active),8.94% (active),-52.2% (active),-2.41% (active),-79.9% (active)
CCOC(=O)c1sc(Nc2ccc(Cl)cc2)nc1C,19.3%,21.9%,53.4%,28.3%,19.3%,-20.9% (active),-14.4% (active),15.2%,25%,11%,35.5%,–,36.7%,1.04% (active),10.9%,30%,16.3%,25.3%,7.95% (active),12.9%
Nc1nc2ncc(CCNc3ccc(C(=O)O)cc3)nc2c(=O)[nH]1,108%,100%,125%,113%,114%,97.8%,100%,105%,104%,105%,128%,115%,137%,107%,112%,120%,110%,101%,104%,107%
COc1ccc(/C=C\c2cc(OC)c(OC)c(OC)c2)cc1OCC(=O)Nc1ccc2nc(C)sc2c1,37.6%,24.8%,69.9%,44.4%,24.5%,52%,-2.14% (active),30.5%,79.6%,75%,64.6%,18.4%,42.2%,37.1%,70.3%,52.1%,–,57.1%,58.5%,25.9%
CCOc1cc2c(cc1OCC)C(c1cc(OC)c(O)cc1Cl)NCC2 (stereo not given),96.7%,100%,110%,98.1%,98.4%,114%,102%,88.6%,84.1%,-37.4% (active),110%,53.3%,55.2%,88.6%,85.1%,100%,–,101%,99.2%,80.2%
CCCSc1ccc2nc(NC(=O)OC)[nH]c2c1,24%,23.2%,60.1%,35.2%,6.79% (active),33.6%,-35.7% (active),16.5%,31%,5.29% (active),16.1%,14.7%,42%,18.8%,-4.86% (active),44.8%,-2.45% (active),4.44% (active),59.3%,0.47% (active)
CS(=O)(=O)c1ccc(-n2nc(-c3ccc(Br)cc3)c3ccccc3c2=O)cc1,95%,100%,109%,97.2%,99.1%,85.7%,97%,97.9%,121%,103%,99.2%,90.9%,–,90.1%,97.1%,95%,94%,96.2%,97.3%,107%
Cc1cc(Nc2ccc(C)c(Cl)c2)n2nc(C(F)(F)F)nc2n1,63.6%,21.3%,93.3%,-17.2% (active),69%,-9.25% (active),36.2%,42.5%,-46.2% (active),38.3%,42.5%,54.8%,-15.2% (active),2.77% (active),-9.51% (active),39.4%,–,33.1%,74.4%,51.7%
C=C1c2nc3ccccc3n2C=C(c2ccc(OC)cc2)N1Cc1ccccc1,81.3%,102%,102%,136%,90.8%,95.9%,64.5%,96%,83.6%,92.8%,103%,73.5%,109%,100%,101%,89.2%,103%,115%,97.1%,98.1%
